HT1080 IDH1KD tx – HT-1080 IDH1 knockdown cell toxicity (counter line); hit rate 2% among 360,000; Potency, µM (highest dose often 46.1 µM), most hits filed as cytotoxic; AID 686971; HT-1080 IDH1 knockdown viability, ATP luminescence, 48 h
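Using the IDH1-knockdown HT-1080 line run in the same batch and compound series as the NT line, viability after 48 h at 37 °C was determined by CellTiter-Glo luminescence and expressed as % activity.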
TDP1 cell CPT – DT40-hTDP1 cell growth loss with CPT; chicken DT40 Tdp1-/-;hTDP1 cells + 20 nM CPT, ATP luminescence, 48 h; Potency, µM (highest dose often 46.2 µM), most hits filed as inhibitors; hit rate 12% among 420,000; AID 686979; note: nearly all actives have a fitted effect of over 55% in size
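Chicken DT40 Tdp1-/- cells stably complemented with human TDP1 were seeded at 400 cells/well in medium containing 20 nM camptothecin, exposed to pin-transferred compounds, and grown at 37 °C for at least 48 hr. Viability was read as ATP luminescence.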
TDP1 cell noCPT – qHTS for Inhibitors of human tyrosyl-DNA phosphodiesterase 1 (TDP1): qHTS in cells in absence of CPT. Potency, µM (series often up to 46.2 µM), hits mostly inhibitors. AID 686978, 2013. DT40 Tdp1-/- hTDP1 cells, no CPT, ATP luminescence, 48 h. hit rate 15% among 420,000; note: nearly all actives have a fitted effect of over 55% in size
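Cells were dispensed at 400 per well, compounds added by pin tool, plates incubated ≥48 hr at 37 °C, then CellTiter-Glo added for 30 min at room temperature before luminescence reading. Line: DT40 Tdp1-/- complemented with hTDP1; camptothecin omitted.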
IL1B secr inh – inflammasome signaling inhibition, IL-1 beta readout; activity change, % at 57.5 µM; hit rate 4.7% among 360,000; THP-1 LPS/ATP IL-1B secretion, AlphaLISA, 16 h; hits give low values; AID 743279; in the data active = activity change below about -50%; inconclusive = mostly about -30% to -49%
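Secreted IL-1B measured by AlphaLISA bead assay after 16 h compound exposure of THP-1 cells; compounds (final up to 57.5 uM) added 1 h before LPS (250 ng/mL) and ATP (1.25 mM) stimulation; lower signal means less secretion.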
HT1080-NT tox – kills 2HG-producing HT-1080-NT fibrosarcoma cells; HT-1080-NT fibrosarcoma viability, CellTiter-Glo ATP luminescence, 48 h; hit rate 1.6% among 360,000; AID 686970; Potency, µM (doses to about 46.1 µM), actives largely listed as cytotoxic;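 note: NT is the 2HG producing partner of a matched IDH1 knockdown line; nearly all actives have a fitted effect of over 55% in size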
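Viability by CellTiter-Glo luminescence after 48 h compound exposure at 37C of HT-1080-NT cells (750/well, RPMI, 5% FBS). % activity scaled between DMSO wells and medium-only wells, then curve-fitted and categorized by curve class.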
ELG1 repair inh – inhibitors of ELG1-dependent DNA repair in HEK293T cells; HEK293T ELG1-luciferase reporter, luminescence, 16 h; DNA damage induced by 5-fluorouridine; Potency, µM (top dose mostly 46.1 µM), actives largely listed as inhibitors; hit rate 2.3% among 330,000; AID 504467; note: nearly all actives have a fitted effect of over 55% in size
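Reporter activity after DNA damage by 5-fluorouridine is monitored. Compound-treated cells incubate 16 hr at 37 °C, then ONE-Glo is added for 30 min before luminescence reading.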
Hits are given with their value; [ ] = another dose, or the depositor's remark. Most compounds without a hit are left out; they make up all but 19% or so of the library. Unless noted, calls come from the whole dose curve; as a rule, active = well fitted curve in the direction sought with a large enough effect; inconclusive = small, poorly fitted or top-dose-only effect, or another doubt; inactive = no such curve, though single readings can be large; an effect the other way counts as inactive or inconclusive.

CC(C)NC(=O)N(C)C[C@@H]1Oc2cc(Br)ccc2S(=O)(=O)N([C@@H](C)CO)C[C@H]1C was read as HT1080 IDH1KD tx inactive, TDP1 cell CPT inactive, TDP1 cell noCPT inactive, IL1B secr inh inactive and HT1080-NT tox inactive.
COc1ccc(NC(=O)C2(C)CCN2C(=O)Cc2ccc(Cl)cc2Cl)cc1OC (stereo not given) was read as HT1080 IDH1KD tx inactive, TDP1 cell CPT 18.4µM, TDP1 cell noCPT 20.6µM, IL1B secr inh inactive and HT1080-NT tox inactive.
Screening Cc1cccc(CN2CCN(C3CN(Cc4cn(Cc5ccc(Cl)cc5)nn4)S(=O)(=O)C3)CC2)c1 (stereo not given) returned HT1080 IDH1KD tx inactive, TDP1 cell CPT 18.4µM, TDP1 cell noCPT 20.6µM, IL1B secr inh inactive and HT1080-NT tox inactive.
For CC(C)(C)NC(=O)C(c1ccc(-c2ccccc2)cc1)N(C[C@H]1CC[C@@H]([C@@H]2CC[C@H](CO)O2)O1)C(=O)c1ccccc1F (stereo not given in full) the results were HT1080 IDH1KD tx inactive, TDP1 cell CPT 29.1µM, TDP1 cell noCPT 16.4µM, IL1B secr inh -63.3, HT1080-NT tox inactive and ELG1 repair inh inconclusive.
Screening CCN(CC)C(=O)C1=C(C)N(CCC2=CCCCC2)C(=O)C(CC(=O)NCCCCc2ccccc2)C1 (stereo not given) returned HT1080 IDH1KD tx inactive, TDP1 cell CPT inconclusive, TDP1 cell noCPT inconclusive, IL1B secr inh inactive and HT1080-NT tox inactive.
`COc1ccc(Nc2ncnc3sccc23)cc1OC` gave HT1080 IDH1KD tx inactive, TDP1 cell CPT inactive, TDP1 cell noCPT inactive, IL1B secr inh inactive, HT1080-NT tox inactive and ELG1 repair inh inactive.
`Cc1cc2cc(CNC(=O)Cc3cccs3)ccc2n1C` gave HT1080 IDH1KD tx inactive, TDP1 cell CPT 8.2µM, TDP1 cell noCPT inconclusive, IL1B secr inh inactive, HT1080-NT tox inactive and ELG1 repair inh inactive.
Screening COc1ccc(-c2noc(N3CCN(c4ccc(Cl)cc4)CC3)n2)cc1OC returned TDP1 cell CPT inactive and TDP1 cell noCPT inactive.
COc1ccc(NC(=O)CSc2nc3c(c(=O)[nH]2)CCC3)cc1 was read as TDP1 cell CPT inactive and TDP1 cell noCPT inactive.
For COc1ccc(CN2CCN(CCCc3ccccc3)C(CCO)C2)c(OC)c1 (stereo not given) the results were HT1080 IDH1KD tx inactive, TDP1 cell CPT inconclusive, TDP1 cell noCPT inconclusive, IL1B secr inh inactive, HT1080-NT tox inactive and ELG1 repair inh inactive.
For CC(C)N(C)CCOC(=O)/C=C/c1ccccc1 the results were HT1080 IDH1KD tx inactive, TDP1 cell CPT inactive, TDP1 cell noCPT inactive, IL1B secr inh inactive, HT1080-NT tox inactive and ELG1 repair inh inactive.
Screening Cc1ccc(-c2nnc(-c3ccc(NC(=O)c4ccco4)cc3)o2)cc1 returned HT1080 IDH1KD tx inactive, TDP1 cell CPT 23µM, TDP1 cell noCPT 21µM, IL1B secr inh inactive, HT1080-NT tox inactive and ELG1 repair inh inactive.
C=CCn1c(SCC(=O)NCCO)nc2sc(C)c(C)c2c1=O was read as HT1080 IDH1KD tx inactive, TDP1 cell CPT inactive, TDP1 cell noCPT inactive, IL1B secr inh inactive, HT1080-NT tox inactive and ELG1 repair inh inactive.
CN(C)CCCN(C(=O)COc1ccc(Cl)cc1)c1nc2ccc(F)cc2s1 was read as HT1080 IDH1KD tx inactive, TDP1 cell CPT inactive, TDP1 cell noCPT inactive, IL1B secr inh -65, HT1080-NT tox inactive and ELG1 repair inh inactive.
For CN(C)CC(C)(O)c1ccc2c(c1)CN(C(=O)c1ccc(-n3cccn3)cc1)CCO2 (stereo not given) the results were TDP1 cell CPT inactive[9.04 µM] and TDP1 cell noCPT inactive.
For COc1ccc(CNC(=O)c2c(-c3c(F)cccc3Cl)noc2C)cc1 the results were HT1080 IDH1KD tx inactive, TDP1 cell CPT inactive, TDP1 cell noCPT inconclusive, IL1B secr inh inactive, HT1080-NT tox inactive and ELG1 repair inh inactive.
For Cc1ccccc1C1(O)c2ccccc2-c2ccccc21 the results were HT1080 IDH1KD tx inactive, TDP1 cell CPT 23.1µM, TDP1 cell noCPT 14.6µM, IL1B secr inh inactive and HT1080-NT tox inactive.
`COc1ccc(NC(=O)Cc2ccc(-c3ccccc3)cc2)cn1` gave HT1080 IDH1KD tx 23µM, TDP1 cell CPT 13µM, TDP1 cell noCPT 12µM, IL1B secr inh inactive, HT1080-NT tox 9.2µM and ELG1 repair inh inconclusive.
`Cc1ccccc1NC(=O)Cn1c(=O)oc2ccccc21` gave HT1080 IDH1KD tx inactive, TDP1 cell CPT 3.7µM, TDP1 cell noCPT 2.1µM, IL1B secr inh inactive, HT1080-NT tox inactive and ELG1 repair inh inactive.
`O=C1CC(/C=C/c2ccco2)=Nc2ccccc2N1` gave HT1080 IDH1KD tx inactive, TDP1 cell CPT inconclusive, TDP1 cell noCPT inconclusive, IL1B secr inh inactive, HT1080-NT tox inactive and ELG1 repair inh inactive.
For Cc1ccc(-c2cnn(-c3ccccc3)c2N)cc1 the results were HT1080 IDH1KD tx inactive, TDP1 cell CPT inconclusive, TDP1 cell noCPT inactive, IL1B secr inh inactive, HT1080-NT tox inactive and ELG1 repair inh inconclusive.
`Cc1ccc(N=C2C(=O)Nc3ccccc32)cc1` gave HT1080 IDH1KD tx inactive, TDP1 cell CPT inactive, TDP1 cell noCPT inactive, IL1B secr inh inactive, HT1080-NT tox inactive and ELG1 repair inh inactive.
For Cc1ccccc1CCNC(=O)c1ccc2c(c1)c(C)c(C)n2Cc1ccccc1 the results were TDP1 cell CPT 18µM and TDP1 cell noCPT inconclusive.
For O=C(NCc1ccc(Cl)cc1)NC1COc2ccccc2C1 (stereo not given) the results were TDP1 cell CPT inactive and TDP1 cell noCPT inactive.
CC(=O)c1cc2c(cc1C)CCCC2(C)C was read as HT1080 IDH1KD tx inactive, TDP1 cell CPT inactive, TDP1 cell noCPT inconclusive, IL1B secr inh inactive and HT1080-NT tox inactive.
Screening COc1cccc(CNC(=O)C(C)n2ccc3cc(S(=O)(=O)N4CCCCCC4)ccc32)c1 (stereo not given) returned HT1080 IDH1KD tx inactive, TDP1 cell CPT 5.2µM, TDP1 cell noCPT 15µM, IL1B secr inh inactive, HT1080-NT tox inactive and ELG1 repair inh inactive.
`CC1=Nc2ccccc2N=C(NC(=O)CSC(=S)N2CCCCC2)C1c1ccccc1` (stereo not given) gave HT1080 IDH1KD tx inactive, TDP1 cell CPT inactive, TDP1 cell noCPT inconclusive, IL1B secr inh inactive, HT1080-NT tox inactive and ELG1 repair inh 21µM.
